Measurements: the supplement of paper PMC12636033
± gives the standard deviation of the averaged measurements. In all, about 33,000 sequences were measured (“E-score (rank enrichment, -0.5 to 0.5)”: median about -0.0043, highest 2% from about 0.24 on). Many of the other results were omitted from the sample, so the highest values are more common in it than they were.

system: 2Sp-muMax20 (muMax20 with two 2,6-bis(methyl)pyridine Cys staples); assay: PBM 8-mer E-score (E-score (rank enrichment, -0.5 to 0.5)); higher = stronger preferential binding
Experimental: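 Protein binding microarray (universal PBM chip covering all 10-mers in fixed probe flanks) with chemically synthesized human Max(13-93) bHLH-LZ analogs (not full-length Max) bearing noncanonical residues (hArg, Tha, Aib, Nle at 65) and aromatic Cys staples. Read-out per 8-mer (and its reverse complement): E-score (rank-based enrichment, -0.5 to 0.5) and Z-score of median probe intensity.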

Sequence | PBM 8-mer E-score
GGAACATA | 0.0521 ± 0.044
AATGAATC | -0.0131 ± 0.0047
CCCAACTA | 0.161 ± 0.022
CTAATCTA | 0.0847 ± 0.035
TCTTCGCA | 0.0987 ± 0.026
GTACTGAA | 0.149 ± 0.041
CCATGTGA | 0.268 ± 0.087
CTGGCGGC | -0.155 ± 0.055
TATCAACA | 0.139 ± 0.05
CAAGCTTA | -0.00639 ± 0.037
GCTTTTTA | 0.303 ± 0.013
CATGATAC | 0.253 ± 0.048
CGGGTACC | -0.168 ± 0.059
AGCGTATA | 0.0565 ± 0.04
AGAGCACG | 0.134 ± 0.077
AGACATAC | -0.0281 ± 0.088
ACTTGATG | 0.0152 ± 0.0016
TATTCTAA | 0.246 ± 0.003
CATGCATG | 0.382 ± 0.024
CTGCCCGC | -0.0236 ± 0.011
ATAGCTAC | 0.204 ± 0.0011
CCCCTGCG | -0.168 ± 0.0048
TTATTCAA | 0.133 ± 0.037
CGCTTATA | 0.116 ± 0.018
ACATAATG | 0.193 ± 0.064

Sequence | PBM 8-mer E-score
CGCGTGCA | 0.263 ± 0.035
ACTTAATA | 0.156 ± 0.042
CATATTAA | 0.247 ± 0.019
ATCACATA | 0.187 ± 0.0085
CAGGATCC | 0.0142 ± 0.1
AACCCGCC | 0.128 ± 0.019
CCTGGAGA | -0.136 ± 0.09
CTTGCTAA | -0.0836 ± 0.038
ACCAATAC | 0.139 ± 0.021
GAGAGCAA | -0.127 ± 0.12
GGCGTCAC | 0.0505 ± 0.091
CAAATGAG | 0.0988 ± 0.053
GCATAGTA | 0.273 ± 0.032
CTCGTTAC | 0.0748 ± 0.13
GGATGTTA | 0.196 ± 0.022
ATGTTAAC | 0.322 ± 0.023
CACGCGCC | 0.262 ± 0.027
CACAGCGG | -0.125 ± 0.059
AACCGTAA | 0.0404 ± 0.047
TATGCCGA | -0.0358 ± 0.062
CACGCGGG | 0.187 ± 0.091
ACCAATCA | -0.0682 ± 0.088
CCACACAC | 0.0649 ± 0.082
GTATTCTA | 0.134 ± 0.021
AGTTCCAA | -0.0402 ± 0.057

Sequence | PBM 8-mer E-score
CTATCATA | 0.185 ± 0.013
AAAGGGGT | 0.123 ± 0.013
ACCCCTAG | 0.0238 ± 0.027
ATCCCCTC | 0.215 ± 0.038
GCACGTAC | 0.0252 ± 0.017
ATCTACTG | 0.0117 ± 0.033
GAATAGAC | 0.104 ± 0.096
ACAGATGT | 0.0497 ± 0.021
TATATTAA | 0.211 ± 0.059
ATATTCAC | 0.109 ± 0.072
CTAAATTA | -0.0028 ± 0.045
ACCCCCAC | -0.19 ± 0.027
AACGTGCA | 0.149 ± 0.025
ATGGATGC | 0.0345 ± 0.13
CCGGCGGC | -0.269 ± 0.029
CGACGAGA | -0.147 ± 0.078
CAATAATC | 0.0969 ± 0.081
CTGGGTGA | -0.0861 ± 0.036
CGGCGGAG | -0.149 ± 0.039
AAATACGT | 0.112 ± 0.06
CTAAAAGC | -0.0267 ± 0.036
CAAATTTC | 0.236 ± 0.031
CGATATAA | 0.24 ± 0.0019
AAACCCCA | 0.293 ± 0.022
TACTACTA | 0.247 ± 0.058

Sequence | PBM 8-mer E-score
ACGTATAA | 0.125 ± 0.024
ACATAATA | 0.262 ± 0.075
AAACATAG | 0.0784 ± 0.084
ACGTTAAG | 0.137 ± 0.027
AAGACCCC | 0.0259 ± 0.047
TTAGTCAA | -0.0593 ± 0.046
AATTAATA | 0.285 ± 0.03
GAAAATGC | 0.127 ± 0.028
AATTGATG | 0.25 ± 0.021
GTTCTTTA | 0.000435 ± 0.15
ATACGTAA | 0.119 ± 0.077
CGAGGAAC | -0.084 ± 0.029
CTTCTTAA | 0.126 ± 0.15
ACGATGAT | 0.0729 ± 0.0089
CCCGTCCC | -0.0481 ± 0.028
ATAATCAA | 0.0608 ± 0.095
GATAAAAA | 0.17 ± 0.036
ATCACCAC | 0.276 ± 0.0035
GTGGGATA | 0.292 ± 0.047
ATACACCC | -0.00554 ± 0.027
ACCCTATA | -0.0592 ± 0.015
ATTACTAG | -0.00656 ± 0.053
AAGGCCGT | 0.284 ± 0.012
GAATTGGC | 0.0412 ± 0.066
TGTTCCAA | -0.0197 ± 0.029

Sequence | PBM 8-mer E-score
AAATAGGC | 0.0753 ± 0.026
ATTACATG | 0.242 ± 0.037
ACGTGATC | 0.17 ± 0.081
CCCCGAAG | -0.126 ± 0.04
TTATAAAA | 0.272 ± 0.021
ACAATAAA | 0.256 ± 0.012
TAACCTCA | -0.00886 ± 0.051
CATAATGA | 0.1647 ± 0.0015
TCGGAGAA | -0.136 ± 0.017
AGCACATG | 0.263 ± 0.026
TTACTGAA | 0.0517 ± 0.035
AATGCATG | 0.233 ± 0.038
GCATGTAC | 0.2075 ± 0.0014
CATAGCAA | 0.199 ± 0.072
AATCAGGA | 0.0255 ± 0.037
CGACACTC | -0.159 ± 0.094
ACACAAAC | 0.271 ± 0.025
ACATTTTA | 0.232 ± 0.019
GTATAAAC | 0.0938 ± 0.044
AGACGTGC | -0.145 ± 0.021
CCTAGTAG | 0.00183 ± 0.043
ACTAAGCT | -0.0864 ± 0.087
GGCCTTAA | 0.0324 ± 0.052
ATTCTACG | 0.228 ± 0.01
CCTCAGGA | -0.147 ± 0.12

Sequence | PBM 8-mer E-score
TGATAAAA | 0.145 ± 0.017
GTCAACTA | 0.0356 ± 0.0025
ACAAAGCT | 0.00391 ± 0.011
CAAGCGCA | 0.245 ± 0.058
AGGTCTCC | -0.0447 ± 0.033
CTGTACAA | 0.0666 ± 0.029
CAAATAAC | 0.238 ± 0.041
CGTCCCAG | -0.132 ± 0.0026
AATTTGGA | 0.0583 ± 0.086
CACGGCTA | -0.249 ± 0.073
AGCGGATC | -0.0391 ± 0.022
AAGGGTTG | 0.0285 ± 0.053
TTCGAAAA | 0.0928 ± 0.011
ACGCCCCC | -0.168 ± 0.036
AGGTGGGA | 0.0626 ± 0.1
ATTATGCC | 0.128 ± 0.012
AGCTTATC | 0.0357 ± 0.093
AATATATT | 0.2823 ± 0.0018
CTGTGATA | -0.0212 ± 0.031
TGCCGTAA | -0.113 ± 0.098
AACTATAA | 0.199 ± 0.015
CTATTTCC | 0.26 ± 0.051
CGAGGACC | -0.245 ± 0.046
TACCAACA | 0.163 ± 0.027
CCTACACG | -0.0918 ± 0.0064

Sequence | PBM 8-mer E-score
GCACAACA | 0.245 ± 0.044
AACGTGGC | 0.163 ± 0.041
TCACGTGA | 0.438 ± 0.0011
GTTAAATA | 0.296 ± 0.026
AACATTAC | 0.169 ± 0.003
GAATTATA | 0.19 ± 0.11
GCTGTTGA | -0.119 ± 0.013
ACATATGG | 0.0892 ± 0.04
CATCCAAC | 0.124 ± 0.056
GTCTGGAA | -0.0499 ± 0.016
AAACGGCC | 0.2844 ± 0.0015
GACTTTGA | 0.147 ± 0.062
AGGGCGGA | -0.101 ± 0.0044
CGCCGATC | -0.128 ± 0.13
GCCAGGGC | -0.343 ± 0.022
ATAATTAC | 0.297 ± 0.044
GGTGATTA | 0.0438 ± 0.06
ATTGGGCC | 0.00386 ± 0.043
CTGTAGAA | 0.0793 ± 0.045
AGCACGCG | 0.289 ± 0.0067
ATTTGCCA | -0.024 ± 0.041
ATCATATG | 0.138 ± 0.065
GGAATACC | -0.138 ± 0.015
